Screens from PubChem.
Shown are actives, neighbours in structure and some others; about 8.1% of the full set was active somewhere.
RORg inh: qHTS for inhibitors of ROR gamma transcriptional activity | Drosophila S2 Gal4-RORgamma UAS-luciferase reporter, 20 h | Potency, µM (series often up to 53.6 µM), without a hit: at the highest dose activity change, negative = inhibition, usual class: inhibitors | actives 5.4% (n = 310,000); further: on the % scale 0 is the no-effect control and ±100 the full control effect; nearly all actives have a fitted effect of over 60% in size
Target sequence (P51450 whole entry, looked up, the tested form may be a part): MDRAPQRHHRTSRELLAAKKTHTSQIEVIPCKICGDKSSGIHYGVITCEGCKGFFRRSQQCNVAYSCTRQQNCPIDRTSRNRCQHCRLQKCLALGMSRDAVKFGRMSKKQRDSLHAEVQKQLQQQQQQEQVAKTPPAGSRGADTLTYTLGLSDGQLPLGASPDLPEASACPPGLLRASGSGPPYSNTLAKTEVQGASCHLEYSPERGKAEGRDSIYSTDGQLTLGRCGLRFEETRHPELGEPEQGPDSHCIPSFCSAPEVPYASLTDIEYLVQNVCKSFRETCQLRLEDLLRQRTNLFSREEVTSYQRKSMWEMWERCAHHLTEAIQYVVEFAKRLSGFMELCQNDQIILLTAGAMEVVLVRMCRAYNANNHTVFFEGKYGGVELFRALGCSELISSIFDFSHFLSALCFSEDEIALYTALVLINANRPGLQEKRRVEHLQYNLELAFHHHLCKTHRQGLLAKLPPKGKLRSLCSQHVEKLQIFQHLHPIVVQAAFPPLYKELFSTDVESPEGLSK
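Stably transfected Drosophila Schneider cells are the test system, with ROR gamma fused to Gal4 and luciferase under UAS control; luminescence is read after 20 hr of 700 uM copper sulfate induction at ambient temperature.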
Gal4-VP16 FLuc: VP16 counterscreen qHTS for inhibitors of ROR gamma transcriptional activity; Drosophila S2 Gal4-VP16 UAS-luciferase, luminescence, 20 h; Potency, µM (top dose mostly 53.6 µM), for inactives: top-dose activity, negative = inhibition, most hits filed as inhibitors; actives 3.5% (n = 310,000); AID 2546, 2010;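 further: Gal4-VP16 expression switched on by copper sulfate through the metallothionein promoter; on the % scale 0 is the no-effect control and ±100 the full control effect; nearly all actives have a fitted effect of over 50% in size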
Epigenetic reg: Quantitative High-Throughput Screen for Regulators of Epigenetic Control; actives 0.2% (n = 280,000); murine LDR cells, GFP reporter derepression, 30 h; Potency, µM (highest dose often 53.9 µM), inactives show at the highest dose GFP activation, most hits filed as activators; further: % of control where 0% means no effect; nearly all actives have a fitted effect of over 60% in size
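In this reporter-derepression format, murine cells bearing a silenced integrated CMV-GFP locus incubate with test compound (30 h, 37 C), then are washed and imaged; fluorescent objects of 20–120 um count as induced cells.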
PINK1 modulator: A Quantitative High throughput Screen to Identify Chemical Modulators of PINK1 Expression | AID 624263, 2012 | PINK1 immunofluorescence, high-content cytometry, 24 h | Potency, µM (series often up to 76.6 µM), inactives show at the top dose activation (PINK1 increase), actives largely listed as activators | actives 0.2% (n = 410,000); active means well fitted activation curve with a large enough effect; inconclusive means small, poorly fitted or top-dose-only effect; cell line not stated here; further: % of control where 0% means no effect; nearly all actives have a fitted effect of over 65% in size
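Measures PINK1 amount and localization on or inside mitochondria by immunofluorescence. Stable cells get compounds at 5 concentrations for 24 hours before fixation and staining; CCCP controls included.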
Sfp inh: qHTS Assay for Inhibitors of Bacillus subtilis Sfp phosphopantetheinyl transferase (PPTase) | actives 3.5% (n = 310,000) | Biochemical Sfp PPTase activity, qHTS | 4'-phosphopantetheinyl transferase ffp (Bacillus subtilis), Q9F4F7 | Potency, µM, without a hit: largest response in the series, negative = inhibition, usual class: inhibitors;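 further: the enzyme is Sfp with the accession as filed and its product quenches rhodamine fluorescence; 0% = enzyme reaction without inhibitor and -100% = no enzyme wells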
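Fluorescence-quenching assay: 15 nM Sfp-PPTase preincubated 15 min at room temperature with compound, then 5 uM rhodamine-CoA and 12.5 uM BHQ-2-labelled YbbR peptide added. Fluorescence (ex 525/em 598 nm) read at start and after 30 min; difference gives rate.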
ClpP mod: qHTS Assay for Activators of ClpP | ATP-dependent Clp protease proteolytic subunit (Bacillus subtilis (strain 168)), P80244 | purified B. subtilis ClpP, FRET peptide cleavage, 20 min | Potency, µM (highest dose often 57.5 µM), for inactives: at the highest dose activity change, negative = active | actives 1.9% (n = 340,000); active means well fitted falling curve with a large enough effect; inconclusive means small, poorly fitted or top-dose-only effect; inactive means no such curve, though single readings can be large or run the other way; further: the source files actives as falling curves though it sought activators and does not explain the sign; nearly all actives have a fitted effect of over 65% in size
Target sequence (P80244 whole entry, looked up): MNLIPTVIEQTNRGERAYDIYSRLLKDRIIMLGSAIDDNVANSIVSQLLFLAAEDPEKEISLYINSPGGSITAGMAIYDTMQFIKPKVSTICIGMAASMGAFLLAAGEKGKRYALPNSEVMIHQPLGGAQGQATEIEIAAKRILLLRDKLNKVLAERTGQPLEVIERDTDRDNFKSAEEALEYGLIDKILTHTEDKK
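FRET quenching reversal measured ClpP activation: 10 microg/mL B. subtilis ClpP at pH 8 with the FRET-FV decapeptide, read at 430 nm after 320 nm excitation. The 20-min minus 0-min signal was scaled between DMSO/no-enzyme wells and ADEP (5.8 microM final).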
* = called active by the depositor; ? = inconclusive; · = not tested or not shown; [ ] = another dose, or the depositor's remark. Unless noted, the call rests on the fitted dose curve; in most records, active means well fitted curve in the direction sought with a large enough effect; inconclusive means small, poorly fitted or top-dose-only effect, or another doubt; inactive means no such curve, though single readings can be large; an effect the other way counts as inactive or inconclusive. Potency means the concentration at half of the fitted maximal effect.

SMILES	RORg inh	Gal4-VP16 FLuc	Epigenetic reg	PINK1 modulator	Sfp inh	ClpP mod
Cc1cccc(NC(=O)C2CCCN(S(=O)(=O)c3cccc4nonc34)C2)c1C (stereo not drawn)	·	·	?	-0.2%	·	-5.5%
COc1cc(NC(=O)COC(=O)c2ccccc2SCC(=O)N2CCCC2)cc(OC)c1	·	·	·	0.3%	·	-3.0%
COc1ccc(NC(=O)c2cc3ccc(O)cc3o/c2=N\O)cc1	0.0631µM*	0.1µM*	·	4.3%	-6.0%	·
COc1cc([N+](=O)[O-])ccc1NC(=O)Cc1ccccc1	14.7%	-1.7%	-0.9%	1.6%	20.4%	?
O=Cc1cn(-c2ccccc2)nc1-c1cc2c(ccc3ccccc32)oc1=O	-12.3%	0.5%	0.7%	0.3%	-3.3%	5.62µM*
Cc1nnc(SCC(=O)Nc2nc3ccccc3s2)n(N)c1=O	13.6%	6.5%	-1.0%	20.7%	0.4%	-2.0%
CN(C)/C=N/C(=S)Nc1ccc(Br)cc1F	?	12.6µM*	2.3%	2.3%	-22.0%	-3.8%
CCCCCCC(C)NC(=S)Nc1cc(S(=O)(=O)N(C)C)ccc1C (stereo not drawn)	12.6µM*	?	-1.8%	9.4%	8.6%	-2.0%
COC(=O)c1ccccc1NC(=O)c1cnc(Nc2ccc(OC)cc2)c2ccccc12	·	·	-2.4%	1.7%	·	-17.5%
C=CCCCCCCCCc1nc(=S)[nH][nH]1	12.6µM*	-3.3%	0.0%	-1.6%	-8.0%	1.8%
CCOC(=O)c1ccc(NC(=O)CSc2nccn2-c2cc(C)cc(C)c2)cc1	·	·	0.0%	-3.3%	·	-0.9%
COCc1cc(=O)n2[nH]c(N)nc2n1	13.4%	0.3%	-2.6%	1.5%	-6.1%	-2.2%
Cc1ccc(NC(=O)c2ccc(NCCc3ccccc3)c([N+](=O)[O-])c2)cc1F	-33.8%	-24.8%	12.6µM*	?	-18.3%	1.8%
CC(C)(C)NC(=O)NC(=O)CSc1ncccn1	10.7%	6.3%	-1.5%	0.7%	16.5%	-0.7%
COc1nc(SC)nc(Cl)c1Cc1ccc(OC(C)C)cc1	-3.2%	-2.9%	1.1%	16.2%	-13.4%	0.5%
CC1Cc2ccccc2N1C(=S)NC(=O)c1cccc(Br)c1 (stereo not drawn)	1.12µM*	0.794µM*	0.0%	15.7%	-10.6%	1.2%
CC(=O)OCCCNc1cc(Sc2ccc(C)cc2)c2nonc2c1[N+](=O)[O-]	-41.2%	?	?	0.4%	11.3%	1.8%
CC(C)CNC(=S)N(Cc1ccco1)Cc1cc2cc3c(cc2[nH]c1=O)OCCO3	21.2%	4.0%	0.0%	8.8%	4.9%	31.6µM*
C[N+]1(CC(=O)c2ccc(Br)cc2)CCOCC1	·	·	·	·	·	2.1%
COC(=O)c1[nH]c2ccc(C)cc2c1NC(=O)CN1CCc2cc(OC)c(OC)cc2C1	?	-6.6%	0.0%	0.5%	-3.4%	?
CCOCCCn1c(SCC(=O)Nc2oc(C)c3c(C)n[nH]c(=O)c23)nnc1-c1ccncc1	·	·	·	4.7%	·	·
S=c1[nH]c(-c2ccccc2)cs1	7.08µM*	?	-2.2%	0.5%	79.4µM*	·
CN(C)CC(C(=O)c1ccccc1)c1ccccc1 (stereo not drawn)	7.08µM*	7.08µM*	?	-2.8%	-13.8%	-3.9%
Fc1cccc(-c2nnn3c2nc(NC2CCCCC2)c2ccccc23)c1	·	·	-2.2%	1.0%	·	3.8%
CN(C(=O)c1ccc2c(c1)N(Cc1ccccc1F)C(=O)c1ccccc1S2)C1CCCCC1	·	·	-0.2%	3.5%	·	2.3%
SMILES	RORg inh	Gal4-VP16 FLuc	Epigenetic reg	PINK1 modulator	Sfp inh	ClpP mod
CCCNC(=O)c1oc2ccc3c(c2c1C)C(=O)CC(C)(C)O3	5.5%	-20.8%	-1.0%	1.4%	-6.3%	28.2µM*
Cc1ccc(NC(=S)Nc2ccc(OC(F)F)c(Cl)c2)cc1F	?	?	1.1%	15.8µM*	-12.8%	-0.5%
Cc1ccc(Cc2cnc(N3C(=N)SC(c4ccccc4)C3=O)s2)cc1 (stereo not drawn)	11.2µM*	3.98µM*	-0.9%	7.1%	17.1%	-4.7%
Clc1ccc(SCc2cn3cccnc3n2)cc1	?	0.9%	-0.9%	-5.3%[38.3 µM]	4.0%	-0.1%
Cc1ccc(COc2ccc(/C=N/NC(=O)c3nnn(-c4nonc4N)c3COc3ccc(F)cc3)cc2)cc1	?	2.4%	-1.1%	0.7%	-24.7%	-3.7%
Cc1ccc(NCC(=O)NNC2=NCCC2)c(C)c1	8.91µM*	11.2µM*	-3.0%	0.4%	-11.6%	-3.3%
Cc1ccccc1-c1nn2c(=O)cc(CN3CCN(C(=O)/C=C/c4ccccc4)CC3)nc2s1	·	·	-3.4%	-1.0%	·	-7.0%
C=CCn1c(N)c(C(=O)NCc2cccnc2)sc1=S	-0.5%	-2.7%	1.9%	1.9%	-20.1%	-5.4%
CN1CCc2c(sc3c2C(=O)NC(c2cccs2)N3)C1 (stereo not drawn)	39.8%	12.8%	0.9%	·	-0.1%	25.1µM*
O=[N+]([O-])c1cc(Cl)c2cccnc2c1O	2.82µM*	3.98µM*	?	5.6%	4.8%	·
COc1ccccc1NC(=O)CCNS(=O)(=O)c1ccc2c(c1)CCN2C(=O)C1CC1	·	·	1.7%	0.9%	·	-0.9%
O=C(O)c1ccc2cccc(O)c2n1	3.4%	-5.6%	2.2%	0.9%	2.82µM*	·
Fc1ccc(NC(=S)NC2CC3CCCC(C2)N3Cc2cccs2)cc1 (stereo not drawn)	10µM*	?	2.1%	-0.2%	24.8%	·
COc1ccccc1Nc1cc(C)nc2nc(-c3ccccc3)nn12	·	·	-0.5%	-2.1%	·	-2.3%
COC(=O)c1c(C)oc2ccc(N(C(=O)c3ccncc3)S(=O)(=O)c3c(C)cc(C)cc3C)cc12	·	·	-2.5%	0.7%	·	1.0%
COc1ccccc1NC(=O)CSC1=Nc2ccccc2C2=NC(CCC(=O)NCc3ccco3)C(=O)N12 (stereo not drawn)	·	·	-0.5%	-0.3%	·	1.1%
CCN(CC)C(=S)SC1=CCS(=O)(=O)C1	-29.2%	-0.9%	5.2%	0.0%	79.4µM*	·
CCOc1ccc(-n2c(N)c(C(=O)NCc3cccnc3)sc2=S)cc1	-3.5%	-7.2%	0.7%	7.5%	?	0.9%
COc1ccccc1C1c2ccc3ccccc3c2Oc2ncn(CCCO)c(=N)c21 (stereo not drawn)	-37.6%	-9.4%	·	-0.9%	-19.5%	·
CCC1(c2ccccc2)NC(=S)N(c2ccc(C)c(C)c2)N1 (stereo not drawn)	2.82µM*	?	-4.1%	-0.4%	8.91µM*	1.7%
CCN(C(=O)CSc1nc2ccccc2n1CC(=O)Nc1ccc(F)cc1F)c1ccccc1	·	·	-1.6%	-1.2%	·	-1.3%
O=C(C[n+]1cc2ccccc2c2ccccc21)c1ccccc1	0.7%	16.4%	5.0%	16.3%	8.6%	25.1µM*
O=c1oc2ccccc2n1CCn1c2ccccc2c2nc3ccccc3nc21	?	?	0.0%	6.8%	15.3%	1.2%
